# Assay outcomes: PubChem, The Scripps Research Institute Molecular Screening Center
# MITF primary = blocks human microphthalmia-associated transcription factor; O75030; AID 1259374; AlphaScreen MITF homodimerization, bead proximity signal; inhibition, % at 2.6 µM; hit rate 0.91% among 650,000; in the data active means inhibition above about 50%;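 further: 0% = vehicle wells with protein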
# TEAD-YAP inh = TEAD-YAP interaction inhibition. hit rate 1.4% among 640,000. inhibition, % at 9.12 µM. HEK-TIYL cells, TEAD-Gal4/YAP UAS-luciferase luminescence; in the data active means inhibition above about 32%;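 further: 0% = median of test compound wells and 100% = reference inhibitor wells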
# GPR151 activ = activates the human receptor GPR151 | AID 1508602 | hit rate 1% among 650,000 | PathHunter beta-arrestin GPR151 cells, luminescence | Q8TDV0 | activation, % at 11.2 µM; in the data active means activation above about 4.9%;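 further: 0% = median of compound wells and 100% = cells with positive control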
# FBW7 activator = human FBW7 E3 ligase activation, primary screen; AlphaScreen FBW7–phospho-cyclin E peptide binding, activator screen; AID 1259310; Q969H0; hit rate 0.13% among 650,000; normalized activity (activation), % at 26.1 µM; in the data active means normalized activity above about 1.9%;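 further: purified mutant Fbw7 with reduced substrate affinity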
# GPR151 conf act = human GPR151 activation, confirmation screen; activation, % at 11.2 µM; 6,700 tested, under 10 active; shares compounds with GPR151 activ; GPR151 PathHunter beta-arrestin cells, luminescence, 90 min; % of EA-reagent control over plate median;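 active means mean percent activation across replicates above the confirmation screen cutoff of 4.91%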
# GPR119 ag = GPR119 activation, counter-screen for GPR151 activators. shares compounds with GPR151 activ. hit rate 0.3% among 6,700. activation, % at 11.2 µM. GPR119 PathHunter beta-arrestin cells, luminescence, 90 min; 0 = compound-well median, 100 = enzyme-acceptor control;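 active means mean percent activation in the counterscreen above 29.09%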;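 further: counterscreen on off-target GPR119 to flag nonselective hits from the GPR151 activator screen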
# * hit, by the source's call; . = no result given. This is a sample that favours compounds with a hit; in the whole collection about 3.5% have one here.
SMILES,MITF primary,TEAD-YAP inh,GPR151 activ,FBW7 activator,GPR151 conf act,GPR119 ag
Cc1ccc(-n2c(=S)sc3c(=O)n(-c4ccc(F)cc4)c(SCC#N)nc32)c(C)c1,-11,2,6.3*,0,1,7
CCC(CO)Nc1ccc2ncc(-c3cccc(N(C)C)c3)n2n1 (stereo not given),-18,5,6.4*,0,0,-4
CN(C)C(=O)CCc1nc(-c2ccc(Cl)cc2)no1,-6,-47,7.2*,0,-1,-18
O=C(CN(C(=O)c1csnn1)c1ccc(F)cc1)NCc1ccccc1,8,-2,5.6*,0,-1,-6
COc1ccc(NC(=O)CN2CCN(S(=O)(=O)c3cc(Cl)ccc3Cl)CC2)c(OC)c1,-22,-4,0,0,.,.
Cc1ccsc1/C=C(\C#N)C(=O)NCc1cccnc1,-6,2,12*,0,0,-2
Cc1ccc(C(=O)N2CCN3C(=O)[C@@H](C(C)C)NC(=O)[C@H]3C2)cc1F,19,-7,0,0,.,.
CCOc1ccc(NC(=O)CN2C(=O)C(CC)SC(CC)C2=O)cc1 (stereo not given),7,14,5.1*,0,1,8
Cc1cccnc1NC(=S)NC(=O)c1ccccc1[N+](=O)[O-],-10,-70,-1,0,.,.
Cc1nc2sccn2c1-c1csc(Nc2ccc(O)cc2)n1,-16,18,0,0,.,.
CCOc1cccc(OCCn2ccnc2)c1,43,2,0,0,.,.
CN(CCO)c1ncnc2sccc12,-1,6,6.6*,0,0,4
COc1cccc(NC(=O)CN(C2=NC3CS(=O)(=O)CC3S2)c2ccccc2F)c1 (stereo not given),4,4,5.0*,0,0,-7
CCOc1ccc(OCCCNCCO)cc1,18,13,-2,0,.,.
COCCCN1C(=O)/C(=C/c2ccc(OC)cc2)SC1=S,9,10,0,0,.,.
CC(C)CCN1C(=O)CC(NNC(=O)c2ccc(F)cc2)C1=O (stereo not given),0,-8,5.7*,0,1,2
O=C1c2ccccc2NC(c2ccccc2)N1c1cccc(C(F)(F)F)c1 (stereo not given),12,-15,-1,0,.,.
FC(F)(F)c1cccc(NC(=S)N2CCSC2c2ccc(Br)cc2)c1 (stereo not given),-12,-5,6.4*,0,1,-2
O=C(c1cccc(F)c1F)N1CCCCCC1,8,9,4.9*,1,0,-5
CCOC(=O)CSc1nnc2c3c(C)c(C)sc3ncn12,0,-5,5.8*,0,0,2
Cc1cc(C)cc(N(C(C)C(=O)O)S(C)(=O)=O)c1 (stereo not given),10,-14,5.5*,0,0,9
c1ccc(-c2cc(N3CCCCC3)nc(-c3ccncc3)n2)nc1,3,11,9.4*,0,-1,-6
CCN(CC)CCN1C(=O)C(=O)/C(=C(/O)c2cccc(OC)c2)C1c1cccs1 (stereo not given),18,12,0,1,.,.
CCCCNC(=O)CN1N=C(c2ccc(OC)cc2)CCC1=O,3,-10,2,0,.,.
O=C(NCc1cccnc1)c1csc(Nc2ccc3ncccc3c2)n1,-3,11,0,0,.,.
CC(=O)NCCSCc1cc2cccc3c2n(c1=O)CCC3,9,-11,6.3*,0,-1,-8
Cc1cc(N2CCN(C(=O)c3ccc(Br)cc3)CC2)c(F)cc1[N+](=O)[O-],16,3,6.9*,0,0,-11
Cc1ccc(S(=O)(=O)N2CCCCC2CCNC(=O)C(=O)Nc2cccc(C)c2)cc1 (stereo not given),23,10,0,1,.,.
CCNC(=O)N1CCN(Cc2ccccc2)CC1C(=O)N1CCCC1 (stereo not given),2,2,1,0,.,.
CC(C)n1cnc2c(NCCO)nc(Nc3ccc(-n4ccnc4)cc3)nc21,8,-1,5.4*,0,-2,-10
